# Sampled rows, rich in hits. Any-hit rate of the full collection: about 27%.
# CYP2C9 inhib: blocks human cytochrome P450 2C9; CYP2C9 Supersomes, luciferin-H conversion, luminescence; inhibition, % at 5 µM; 96,000 tested, 20% active; P11712;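 active = blocking of liver enzyme CYP2C9 beyond about 50% at 5 µM, limit read from the data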
# Target sequence (P11712 whole entry, looked up): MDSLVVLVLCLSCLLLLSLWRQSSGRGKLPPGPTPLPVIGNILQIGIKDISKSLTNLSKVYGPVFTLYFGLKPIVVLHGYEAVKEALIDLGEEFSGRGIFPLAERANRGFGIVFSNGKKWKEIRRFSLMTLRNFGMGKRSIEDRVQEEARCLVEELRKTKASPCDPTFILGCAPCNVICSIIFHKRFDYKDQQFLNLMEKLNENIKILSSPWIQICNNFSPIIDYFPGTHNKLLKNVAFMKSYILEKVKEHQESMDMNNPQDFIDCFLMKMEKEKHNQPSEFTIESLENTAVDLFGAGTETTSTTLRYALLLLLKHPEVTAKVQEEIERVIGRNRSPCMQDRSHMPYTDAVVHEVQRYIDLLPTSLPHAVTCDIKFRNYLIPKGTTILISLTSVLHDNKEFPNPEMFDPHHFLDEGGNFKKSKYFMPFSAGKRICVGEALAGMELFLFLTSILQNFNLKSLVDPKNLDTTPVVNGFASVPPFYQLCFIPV
# CYP2C19 act: cytochrome P450 2C19 (human) activation; P33261; recombinant CYP2C19, luciferin-H EGE luminescence; stronger effect = higher value; 0 = fully inhibited enzyme, 1 = untreated enzyme; activation factor at 5 µM; 96,000 tested, under 10 active; AID 1025;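 active = activation factor of at least 2 at 5 µM in the primary screen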;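 also: 0 = wells with 2.5 mM tranylcypromine and 1 = vehicle-only wells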
# CYP2C9 act: activators of human CYP2C9 | P11712 | recombinant CYP2C9, luciferin-H conversion, luminescence; stronger effect = higher value; factor 1 = untreated enzyme, 0 = blocked | activation factor at 5 µM | 96,000 tested, 1.4% active | AID 1024;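 active = activation factor of 2 or more for CYP2C9 at a 5 µM dose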;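 also: 0 = sulfaphenazole-blocked wells and 1 = vehicle-only wells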
# CYP2C19 inhib: inhibitors of human CYP2C19; P33261; CYP2C19 Supersomes, luciferin-H EGE luminescence, 30 min; inhibition, % at 5 µM; 96,000 tested, 21% active; AID 778;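 active = CYP2C19 inhibition above a set limit at 5 µM in the primary screen, cut at about 50% in these data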;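 also: plate controls were negative control wells for no effect and 2.5 mM tranylcypromine positive control for full effect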
# Cav32 inh: human Cav3.2 channel inhibition, primary screen; O95180; Cav3.2-expressing cells, Fluo-4 calcium fluorescence FDSS; stronger effect = lower value; B-score at 10 µM; 100,000 tested, 4% active; AID 449739;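 active = single-dose well whose peak fluorescence ratio is a statistical outlier from its plate by either plate-standardised score or position-corrected B-score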
# The depositor's hits bear a star; / = no result shown.
SMILES,CYP2C9 inhib,CYP2C19 act,CYP2C9 act,CYP2C19 inhib,Cav32 inh
O=S(=O)(Nc1ncnc2sc3c(c12)CCC3)c1ccc(Cl)s1,80.6*,0.9,0.2,6.1,-2.85
CCOC(=O)C(NCc1ccccn1)(NC(=O)c1cccnc1)C(F)(F)F (stereo not drawn),9.5,0.8,0.9,16.3,-0.521
CCN(CC(O)Cn1c2ccccc2c2ccccc21)S(=O)(=O)c1ccc(F)cc1 (stereo not drawn),97.4*,0,0,99.7*,-0.931
CCN1C(=O)c2cccc3c(NS(=O)(=O)c4ccc(NC(C)=O)cc4)ccc1c23,85.6*,0,0.1,99.2*,-0.442
COC(=O)c1sc(S(=O)(=O)N2CCCCC2)c(C(=O)OC)c1C,38.7,0.4,0.6,62.4*,-1.16
Cc1cccc2cc(CN(CC3CCCO3)C(=O)c3ccncc3)c(=O)[nH]c12 (stereo not drawn),82.9*,0.1,0.2,88.7*,0.399
CC(=O)Nc1ccc(S(=O)(=O)Nc2nnc(C(C)C)s2)cc1,60.4*,1.3,0.4,-25.5,-0.00999
COc1ccc(C)cc1NC(=O)C1CC(=O)OC12CCCCC2 (stereo not drawn),2.8,0.2,1,78.3*,0.502
CCc1ccc(OCC(=O)NC(=S)Nc2ccc(S(=O)(=O)NC3CCCCC3)cc2)cc1,74.1*,0.9,0.3,6.2,-2.07
O=C(NCC12CC3CC(CC(C3)C1)C2)c1nn2c(c1Cl)NC(c1ccco1)CC2C(F)(F)F (stereo not drawn),-6.9,1,1.1,-1.2,0.722
O=C(NNC(=O)C1CC(c2cccnc2)=NO1)Nc1cccc(F)c1 (stereo not drawn),-11.2,1.2,1.1,-15.4,/
C=CCn1c(COc2ccc(Cl)cc2)nnc1SCC(=O)N/N=C/c1ccccc1,6.8,0.9,0.9,10.9,-3.61
O=C(CNS(=O)(=O)c1ccc(C(=O)N2CCCCC2)cc1)N1CCCCC1,-16.5,0.9,1.2,5.3,0.854
CCOc1ccc(S(=O)(=O)NCC2CCCO2)c2cccnc12 (stereo not drawn),0.6,0.9,1,6.0,0.837
COC(/C=C/Nc1ccc(C)cc1)=C(C#N)C#N,2.7,1.1,1,-7.9,0.773
COCCNC(=O)C1CCC(=O)N(c2ccc(OC)cc2)C1c1ccc(OC)c(OC)c1 (stereo not drawn),-2.5,1,1,1.8,0.0944
COc1ccc(S(=O)(=O)N2CCCC(C(=O)N3CCCCCC3)C2)cc1 (stereo not drawn),-32.2,0.2,1.3,79.6*,0.529
Cc1ccc(C(O)c2cccnc2)o1 (stereo not drawn),25.3,0.8,0.7,20.3,1.31
COc1cc(S(=O)(=O)Nc2cccnc2)ccc1F,4.1,0.7,1,25.2,0.122
Cc1ccc(Sc2c(C)nn(C(=O)c3cccc(S(=O)(=O)N4CCOCC4)c3)c2C)cc1,78.5*,0.5,0.2,52.8*,-1.87
O=S(=O)(NC(=NC1CCCC1)C(F)(F)F)c1ccccc1,-40.6,0.3,1.4,65.6*,0.337
COc1ccc(S(=O)(=O)Nc2cc(C)cc(C)n2)c2ccccc12,28.0,0.8,0.7,23.0,-0.494
CC(C)(C)[C@H]1C=C(C(=O)N2CCN(Cc3ccc4c(c3)OCO4)CC2)O[C@@H](OCc2ccc(CO)cc2)C1,/,/,/,/,-2.56
CCOC(=O)C1=C(CSc2nc3ccccc3s2)NC(=O)NC1c1cc(C)ccc1C (stereo not drawn),78.0*,0.3,0.2,67.8*,-2.06
C=CCn1cc(C(=O)NCc2ccco2)c(=O)c2cc(S(=O)(=O)N3CCCCCC3)ccc21,88.7*,0.6,0.1,44.1,-4.86*
SMILES,CYP2C9 inhib,CYP2C19 act,CYP2C9 act,CYP2C19 inhib,Cav32 inh
Cc1cc(NC(=O)Cn2cnc3c2c(=O)n(C)c(=O)n3C)n(-c2ccccc2)n1,-2.2,1.1,1,-13.5,-0.8
Cc1cc(C(=O)CSc2n[nH]c(N)n2)c(C)n1-c1ccccc1,58.2*,0.1,0.4,87.4*,-2.64
Cn1c(NCc2ccccc2O)nc2ccccc21,-0.7,0.4,1,63.6*,1.33
CCOC(=O)COc1ccc(S(=O)(=O)c2ccc(OCC(=O)OCC)cc2)cc1,41.5,1,0.6,4.8,-6.05*
O=C(NCCCn1ccnc1)Nc1cccc2ccccc12,/,/,/,/,-0.316
CC(C)C(=O)Nc1cccc(C(=O)NCCc2ccc(S(N)(=O)=O)cc2)c1,75.0*,0.9,0.3,5.8,0.835
Cc1cc(C(=O)NCc2ccc(C(=O)O)o2)c(C)o1,4.9,1,1,0.5,0.935
CC(OC(=O)c1nsc(Cl)c1Cl)C(=O)NC(C)(C)C (stereo not drawn),/,/,/,/,0.943
CSC1=C(C#N)C(c2cccs2)CC(=O)N1C (stereo not drawn),-1.4,0.8,1,22.9,/
